CHRM1 antagonist: antagonists of human M1 muscarinic receptor. P11229. CHO-K1 hM1, Fluo-8 calcium fluorescence, ACh EC80 antagonist. inhibition, % at 3 µM. 1.3% of 360,000 active;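 active means percent inhibition above its own plate's cutoff, namely the mean of that plate's compound wells plus 3 SD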;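 further: peak over basal fluorescence ratio during 140 s after agonist addition; 0% = ACh EC80 plus DMSO and 100% = DMSO alone without agonist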
Target sequence (P11229 whole entry, looked up): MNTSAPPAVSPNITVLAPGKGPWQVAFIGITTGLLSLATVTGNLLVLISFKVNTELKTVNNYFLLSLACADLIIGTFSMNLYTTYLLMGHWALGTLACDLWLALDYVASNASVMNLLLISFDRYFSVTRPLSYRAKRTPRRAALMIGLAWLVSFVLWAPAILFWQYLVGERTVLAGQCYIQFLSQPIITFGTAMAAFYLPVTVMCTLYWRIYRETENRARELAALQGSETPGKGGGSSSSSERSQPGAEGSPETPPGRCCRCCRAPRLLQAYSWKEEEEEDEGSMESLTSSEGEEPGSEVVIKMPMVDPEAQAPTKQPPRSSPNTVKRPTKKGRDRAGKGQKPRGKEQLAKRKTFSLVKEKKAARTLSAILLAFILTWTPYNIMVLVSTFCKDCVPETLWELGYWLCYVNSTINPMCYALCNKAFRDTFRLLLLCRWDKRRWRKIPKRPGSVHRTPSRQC
M1 ag parental: M1 agonist counterscreen hit in parental CHO-K1 cells. Fluo-8 calcium fluorescence; scaled to maximal ATP response, vehicle zero. activation, % at 3 µM. 0.48% of 360,000 active. AID 602248; in the data active means activation above about 15%;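 further: untransfected CHO-K1 host cells lacking M1 receptor as counterscreen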
CHRM1 PAM: positive allosteric modulators of human M1 muscarinic receptor | P11229 | CHO-K1 hM1, Fluo-8 calcium fluorescence, ACh EC20; 0% = ACh EC20, 100% = maximal ACh | activation, % at 3 µM | 0.088% of 360,000 active | AID 588819; in the data active means activation above about 19%, passing the limit was not always enough
CHRM1 agonist: agonists of human M1 muscarinic receptor. CHO-K1 hM1, Fluo-8 calcium fluorescence, agonist mode; 0% DMSO, 100% acetylcholine EC100. activation, % at 3 µM. 0.33% of 360,000 active. AID 588814. P11229;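 active means activation above the run's mean compound activation plus 3 SD, cut at about 16% in these data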;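 further: peak over basal fluorescence ratio within a 140 s kinetic read after compound addition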
CHO-K1 Ca antag: counter-screen for M1 antagonists: effect in parental CHO-K1 cells | inhibition, % at 3 µM | 0.6% of 360,000 active | ATP-induced calcium, Fluo-8 fluorescence;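 active means inhibition above a per-plate cutoff, the plate's mean sample inhibition plus 3 SD, cut at about 24% in these data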;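 further: 0% = DMSO plus EC80 ATP and 100% = DMSO alone without ATP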
CHO-K1 Ca PAM: M1 PAM counterscreen hit in parental CHO-K1 cells | activation, % at 3 µM | 0.02% of 360,000 active | ATP EC20, Fluo-8 calcium fluorescence; 0% at ATP EC20, 100% at ATP max;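 active means activation above the run cutoff, the mean activation of all test compounds plus 3 SD, cut at about 40% in these data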;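 further: peak over basal fluorescence ratio in a 140 s read after ATP addition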
An asterisk follows results filed as active. This is a sample that favours compounds with a hit; in the whole collection about 2.3% have one here.

SMILES	CHRM1 antagonist	M1 ag parental	CHRM1 PAM	CHRM1 agonist	CHO-K1 Ca antag	CHO-K1 Ca PAM
Cc1occc1C(=O)/C(C#N)=C/c1ccc(O)c(Br)c1	-15	2	14	4	-5	12
CCC(=O)N1CCN(c2ccc(NC(=O)COc3ccccc3[N+](=O)[O-])cc2)CC1	31*	8	-13	2	3	3
Cc1nc(CN2CCN(Cc3nc(C(c4ccccc4)c4ccccc4)no3)CC2)cs1	65*	0	-32	-13	3	6
Cc1cccc(NC(=O)C2CCCN2/C=C/C(=O)C(F)(F)F)c1C (stereo not drawn)	-3	5	8	-7	-3	22
O=C1/C(=C/c2ccc(N3CCCC3)cc2)NC(=S)N1C1CC1	35*	56*	-22	34*	45*	-11
Cc1ccccc1NC(=O)c1sc2nc[nH]c(=O)c2c1C	3	0	11	-3	24*	-14
O=S(=O)(c1ccc(N2CCCC2)cc1)C(F)(F)F	25	10	-14	-3	27*	-13
O=C(NC1CCCC1)C1CCN(C(=O)NCc2ccccc2)CC1	-6	1	11	-3	-10	16
CC(C)CNCC(=O)N1c2ccccc2Sc2ccccc21	93*	1	-22	-6	-2	15
COc1cccc(OC)c1C(=O)NCCOc1cc(C)cc(C)c1	-11	15*	6	1	10	4
CC1CCN(CCOc2ccc(OCc3ccccc3)cc2)CC1	61*	2	-25	-11	-9	20
CCC[C@@H](NS(=O)(=O)c1ccc(C)cc1)C(=O)Oc1ccc2c3c(c(=O)oc2c1)CCC3	38*	12	-25	2	7	12
COc1ccc2c(c1OC)C(=O)N1c3ccccc3C(=O)N(c3ccccc3F)C21 (stereo not drawn)	39*	6	-12	3	9	13
CS(=O)(=O)N1CCN(CC2CC3C=CC2C3)CC1 (stereo not drawn)	13	0	-21	45*	-2	13
CC1(C)CC1C(=O)Nc1ccc([N+](=O)[O-])cc1Br (stereo not drawn)	-8	0	13	-7	-2	4
Cc1nc2ccc(NC(=O)c3ccc(C)c(S(=O)(=O)N4CCOCC4)c3)cc2s1	9	2	0	0	-1	18
O=C1C(Cl)=C(N2CCCCCC2)C(=O)N1c1ccccc1	36*	0	-17	-4	3	-4
CC(C)CCn1c(COc2ccccc2)nn(CCC#N)c1=S	-4	0	7	-3	2	1
CCN(CC(=O)NC(C)(C)C)C(=O)c1ccc2c(c1)S(=O)(=O)c1ccccc1C2=O	4	1	0	-3	7	-19
COc1ccc(C(=O)NC(=S)Nc2ccc(CN3CCCCC3)cc2)cc1Cl	29*	3	-22	-7	-10	17
Cc1cccnc1CN1CCN(Cc2nc(C(c3ccccc3)c3ccccc3)no2)CC1	71*	1	-26	-8	-2	5
CCc1nc2ccc(C(=O)N3CCN(C)CC3)cn2c1N(C)CCC(C)C	-7	1	5	-9	-6	20
CC1(c2ccc([N+](=O)[O-])cc2)NC(=O)N(CC(=O)Nc2cccnc2Cl)C1=O (stereo not drawn)	-6	9	9	22*	-7	15
O=S(=O)(c1ccccc1)N1CCN(Cc2ccc(Cl)cc2)CC1	-2	2	-3	-5	-6	13
COc1ccc(CCNC(=O)CNS(=O)(=O)c2ccc(Cl)cc2)cc1	1	8	-1	7	24*	-22
COc1ccccc1C(CNC(=O)c1cccc(S(=O)(=O)NCc2ccccc2)c1)N(C)C (stereo not drawn)	50*	3	-18	-2	8	-2
CCOc1ccccc1C1C2C(=O)N(c3ccccc3)C(=O)C2ON1c1ccccc1 (stereo not drawn)	28*	3	-12	-4	7	10
COc1ccc(CNC(=O)c2ccc[nH]2)cc1Cl	11	0	3	-3	-21	8
CCC(c1nnnn1Cc1ccccc1)N1CCN(c2ccc(OC)cc2)CC1 (stereo not drawn)	0	0	-2	-10	-9	6
COC(=O)CCC(=O)N1CCOCCOCCN(C(=O)CCC(=O)OC)CCOCCOCC1	-7	0	6	-4	-8	18

Screens: PubChem, The Scripps Research Institute Molecular Screening Center
